The target in experiment [1] is Dual specificity protein kinase CLK3 (Homo sapiens) (UniProt P49761). The following applies: at 1 µM.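 Note: each value is the mean inhibition of CLK3.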
The target of experiment [2] is Dual specificity tyrosine-phosphorylation-regulated kinase 1A (Homo sapiens) (UniProt Q13627). The settings on record: at 0.1 µM.
Experiment [3] shares this target. The following applies: at 1 µM.
Experiment [4] addresses Dual specificity tyrosine-phosphorylation-regulated kinase 1B (Homo sapiens) (UniProt Q9Y463). The settings on record: at 0.1 µM.
For experiment [5] the target is unchanged. The settings on record: at 1 µM.
Experiment [6] deals with T1, Dual specificity tyrosine-phosphorylation-regulated kinase 2 (Homo sapiens) (UniProt Q92630).
T1 sequence (whole entry): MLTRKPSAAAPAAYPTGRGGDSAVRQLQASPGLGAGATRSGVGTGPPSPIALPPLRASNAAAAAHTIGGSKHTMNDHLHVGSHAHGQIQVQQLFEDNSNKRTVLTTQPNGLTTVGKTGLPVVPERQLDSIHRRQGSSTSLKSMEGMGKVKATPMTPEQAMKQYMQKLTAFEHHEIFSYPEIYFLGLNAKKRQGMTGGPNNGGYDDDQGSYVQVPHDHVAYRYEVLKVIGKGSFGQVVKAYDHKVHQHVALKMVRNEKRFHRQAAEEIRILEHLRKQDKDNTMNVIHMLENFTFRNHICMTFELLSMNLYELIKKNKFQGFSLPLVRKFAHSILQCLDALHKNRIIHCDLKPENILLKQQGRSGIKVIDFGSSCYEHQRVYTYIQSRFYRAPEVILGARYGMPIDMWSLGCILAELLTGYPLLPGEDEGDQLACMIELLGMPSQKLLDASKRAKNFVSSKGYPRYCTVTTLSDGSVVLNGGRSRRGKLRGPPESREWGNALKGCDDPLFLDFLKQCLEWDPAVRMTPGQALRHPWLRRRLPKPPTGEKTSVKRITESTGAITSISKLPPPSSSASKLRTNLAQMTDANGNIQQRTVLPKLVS
The following applies: at 0.1 µM.

The target in experiment [7] is T1, Dual specificity tyrosine-phosphorylation-regulated kinase 2 (Homo sapiens). The following applies: at 1 µM.
Experiment [8] addresses Glycogen synthase kinase-3 alpha (Homo sapiens) (UniProt P49840). The following applies: at 0.1 µM.
Experiment [9] shares this target. The settings on record: at 1 µM.
Experiment [10] concerns the target Glycogen synthase kinase-3 beta (Homo sapiens) (UniProt P49841). The following applies: at 0.1 µM.
For experiment [11] the target is unchanged. The following applies: at 1 µM.
The target in experiment [12] is Homeodomain-interacting protein kinase 1 (Homo sapiens) (UniProt Q86Z02). The following applies: at 0.1 µM.
Sequence of Homeodomain-interacting protein kinase 1 (Homo sapiens) (Q86Z02 whole entry, looked up): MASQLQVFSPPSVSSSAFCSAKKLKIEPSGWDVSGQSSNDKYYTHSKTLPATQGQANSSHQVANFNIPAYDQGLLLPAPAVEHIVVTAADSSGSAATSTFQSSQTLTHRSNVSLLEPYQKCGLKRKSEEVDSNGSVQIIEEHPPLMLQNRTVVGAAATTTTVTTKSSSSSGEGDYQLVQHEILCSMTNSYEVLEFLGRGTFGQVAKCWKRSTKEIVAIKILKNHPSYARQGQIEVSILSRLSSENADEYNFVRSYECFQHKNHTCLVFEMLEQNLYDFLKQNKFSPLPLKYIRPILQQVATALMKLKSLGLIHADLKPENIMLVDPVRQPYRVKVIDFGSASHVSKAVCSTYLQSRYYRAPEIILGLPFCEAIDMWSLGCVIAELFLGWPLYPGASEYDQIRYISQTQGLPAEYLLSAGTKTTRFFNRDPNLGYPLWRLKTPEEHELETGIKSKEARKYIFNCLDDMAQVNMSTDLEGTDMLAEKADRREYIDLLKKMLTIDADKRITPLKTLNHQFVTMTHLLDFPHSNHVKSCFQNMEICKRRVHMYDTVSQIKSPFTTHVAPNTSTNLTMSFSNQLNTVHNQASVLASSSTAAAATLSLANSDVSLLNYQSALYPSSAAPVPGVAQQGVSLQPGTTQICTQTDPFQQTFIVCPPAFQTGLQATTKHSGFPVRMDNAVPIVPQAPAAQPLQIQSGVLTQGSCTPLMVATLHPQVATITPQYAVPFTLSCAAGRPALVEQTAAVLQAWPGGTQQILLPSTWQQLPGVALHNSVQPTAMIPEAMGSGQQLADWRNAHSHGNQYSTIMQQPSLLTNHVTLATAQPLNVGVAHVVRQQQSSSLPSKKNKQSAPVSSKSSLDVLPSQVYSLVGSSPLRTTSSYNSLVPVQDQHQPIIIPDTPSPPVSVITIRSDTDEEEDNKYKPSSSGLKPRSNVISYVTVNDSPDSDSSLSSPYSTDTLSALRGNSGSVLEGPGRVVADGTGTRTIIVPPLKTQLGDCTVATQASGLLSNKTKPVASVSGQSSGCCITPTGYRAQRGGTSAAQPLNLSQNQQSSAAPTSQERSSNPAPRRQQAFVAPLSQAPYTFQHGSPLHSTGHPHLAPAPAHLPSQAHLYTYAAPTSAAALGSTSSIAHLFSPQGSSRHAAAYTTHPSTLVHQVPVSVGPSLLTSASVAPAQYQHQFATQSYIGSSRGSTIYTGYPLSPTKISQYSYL
Experiment [13] has the same target. The settings on record: at 1 µM.
Experiment [14] deals with T2, Homeodomain-interacting protein kinase 4 (Homo sapiens) (UniProt Q8NE63).
T2 sequence (whole entry): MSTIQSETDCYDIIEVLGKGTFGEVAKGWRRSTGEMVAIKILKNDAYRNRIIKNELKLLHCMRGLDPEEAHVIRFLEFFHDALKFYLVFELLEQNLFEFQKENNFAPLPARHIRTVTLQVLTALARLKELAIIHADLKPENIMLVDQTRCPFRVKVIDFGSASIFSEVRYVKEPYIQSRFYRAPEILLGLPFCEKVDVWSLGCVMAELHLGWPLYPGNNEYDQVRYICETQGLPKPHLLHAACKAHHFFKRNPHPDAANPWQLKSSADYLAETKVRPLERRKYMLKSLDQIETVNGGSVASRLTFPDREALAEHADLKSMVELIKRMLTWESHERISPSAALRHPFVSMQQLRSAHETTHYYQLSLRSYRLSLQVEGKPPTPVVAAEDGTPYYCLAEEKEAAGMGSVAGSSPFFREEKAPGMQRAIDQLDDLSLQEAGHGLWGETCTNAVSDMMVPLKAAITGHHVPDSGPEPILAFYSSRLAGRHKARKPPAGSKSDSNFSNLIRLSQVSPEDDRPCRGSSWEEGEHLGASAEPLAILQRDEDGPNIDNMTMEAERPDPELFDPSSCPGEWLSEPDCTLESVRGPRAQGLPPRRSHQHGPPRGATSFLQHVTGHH
The following applies: at 0.1 µM.

The target of experiment [15] is T2, Homeodomain-interacting protein kinase 4 (Homo sapiens). The following applies: at 1 µM.
Experiment [16] addresses Mitogen-activated protein kinase 9 (Homo sapiens) (UniProt P45984). The following applies: at 0.1 µM.
For experiment [17] the target is unchanged. The settings on record: at 1 µM.
Experiment [18] has as its target Mitogen-activated protein kinase 1 (Homo sapiens) (UniProt P28482). The following applies: at 0.1 µM.
The target is the same in experiment [19]. The following applies: at 1 µM.
The target in experiment [20] is Mitogen-activated protein kinase 3 (Homo sapiens) (UniProt P27361). The settings on record: at 0.1 µM.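 Note: each value is a mean inhibition figure.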
Sequence of Mitogen-activated protein kinase 3 (Homo sapiens) (P27361 whole entry): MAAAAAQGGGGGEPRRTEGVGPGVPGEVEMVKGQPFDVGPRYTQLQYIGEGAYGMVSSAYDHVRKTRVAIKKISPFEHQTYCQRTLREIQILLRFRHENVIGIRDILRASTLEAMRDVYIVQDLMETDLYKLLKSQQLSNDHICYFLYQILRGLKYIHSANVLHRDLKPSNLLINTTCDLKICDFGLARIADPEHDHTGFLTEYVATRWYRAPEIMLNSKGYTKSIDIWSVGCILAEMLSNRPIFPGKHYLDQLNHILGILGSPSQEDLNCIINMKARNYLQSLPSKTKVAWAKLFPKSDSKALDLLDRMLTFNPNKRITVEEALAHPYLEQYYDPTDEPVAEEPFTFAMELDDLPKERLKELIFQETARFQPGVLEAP

Sequence of Dual specificity tyrosine-phosphorylation-regulated kinase 1B (Homo sapiens) (Q9Y463 whole entry, looked up): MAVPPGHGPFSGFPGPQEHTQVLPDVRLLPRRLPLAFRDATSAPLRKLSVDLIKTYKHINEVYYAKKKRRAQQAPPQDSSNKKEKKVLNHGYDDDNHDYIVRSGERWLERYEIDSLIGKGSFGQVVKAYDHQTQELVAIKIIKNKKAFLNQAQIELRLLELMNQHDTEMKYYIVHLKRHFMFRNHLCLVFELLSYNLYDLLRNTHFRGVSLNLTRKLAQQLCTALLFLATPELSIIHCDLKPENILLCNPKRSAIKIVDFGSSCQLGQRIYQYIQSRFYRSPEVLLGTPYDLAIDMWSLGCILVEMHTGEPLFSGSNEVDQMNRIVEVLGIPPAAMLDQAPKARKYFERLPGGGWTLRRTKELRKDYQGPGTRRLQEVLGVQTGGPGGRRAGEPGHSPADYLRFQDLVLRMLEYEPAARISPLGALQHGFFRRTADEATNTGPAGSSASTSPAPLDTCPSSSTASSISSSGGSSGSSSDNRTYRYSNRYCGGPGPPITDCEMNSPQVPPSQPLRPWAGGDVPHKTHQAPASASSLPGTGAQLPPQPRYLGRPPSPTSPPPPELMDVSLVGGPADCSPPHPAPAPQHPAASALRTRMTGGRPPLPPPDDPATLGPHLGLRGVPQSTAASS
Sequence of Dual specificity protein kinase CLK3 (Homo sapiens) (P49761 whole entry, looked up): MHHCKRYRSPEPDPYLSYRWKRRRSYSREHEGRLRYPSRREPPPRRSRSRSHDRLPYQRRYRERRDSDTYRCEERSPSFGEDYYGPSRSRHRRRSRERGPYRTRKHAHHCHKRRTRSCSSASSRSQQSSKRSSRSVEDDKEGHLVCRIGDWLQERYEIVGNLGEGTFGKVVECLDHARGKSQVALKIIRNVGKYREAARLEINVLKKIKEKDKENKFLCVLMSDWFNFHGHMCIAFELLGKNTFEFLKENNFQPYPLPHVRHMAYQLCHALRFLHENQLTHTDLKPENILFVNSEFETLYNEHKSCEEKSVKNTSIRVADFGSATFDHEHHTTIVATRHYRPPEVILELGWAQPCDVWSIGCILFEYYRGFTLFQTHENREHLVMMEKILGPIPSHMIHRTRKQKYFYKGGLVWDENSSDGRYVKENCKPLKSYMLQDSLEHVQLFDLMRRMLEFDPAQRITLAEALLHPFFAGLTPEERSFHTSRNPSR
Sequence of Glycogen synthase kinase-3 beta (Homo sapiens) (P49841 whole entry, looked up): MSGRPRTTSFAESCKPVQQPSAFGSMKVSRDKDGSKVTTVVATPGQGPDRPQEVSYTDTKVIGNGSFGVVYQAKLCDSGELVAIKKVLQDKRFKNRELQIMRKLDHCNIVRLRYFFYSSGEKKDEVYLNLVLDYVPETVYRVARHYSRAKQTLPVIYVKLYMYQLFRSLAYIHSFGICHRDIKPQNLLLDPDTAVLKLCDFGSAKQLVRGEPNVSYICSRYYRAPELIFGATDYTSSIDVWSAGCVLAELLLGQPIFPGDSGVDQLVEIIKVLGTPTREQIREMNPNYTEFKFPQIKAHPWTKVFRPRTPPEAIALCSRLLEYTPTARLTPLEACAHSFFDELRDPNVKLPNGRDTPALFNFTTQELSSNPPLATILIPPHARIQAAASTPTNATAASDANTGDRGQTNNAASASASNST
Sequence of Glycogen synthase kinase-3 alpha (Homo sapiens) (P49840 2-483 limits assumed): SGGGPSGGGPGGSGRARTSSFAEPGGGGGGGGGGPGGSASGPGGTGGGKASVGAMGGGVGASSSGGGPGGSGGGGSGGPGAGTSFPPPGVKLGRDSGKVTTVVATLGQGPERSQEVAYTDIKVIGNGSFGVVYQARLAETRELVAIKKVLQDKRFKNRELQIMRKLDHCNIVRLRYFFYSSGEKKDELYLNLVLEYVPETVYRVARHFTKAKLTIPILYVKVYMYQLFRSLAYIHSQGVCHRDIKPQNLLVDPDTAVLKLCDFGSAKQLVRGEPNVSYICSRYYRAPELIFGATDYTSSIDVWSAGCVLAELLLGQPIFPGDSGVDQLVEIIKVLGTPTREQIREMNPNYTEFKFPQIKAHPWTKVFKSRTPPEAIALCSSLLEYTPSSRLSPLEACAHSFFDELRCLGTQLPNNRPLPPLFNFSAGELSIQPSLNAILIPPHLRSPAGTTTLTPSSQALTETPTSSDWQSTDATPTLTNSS
Sequence of Mitogen-activated protein kinase 9 (Homo sapiens) (P45984 whole entry, looked up): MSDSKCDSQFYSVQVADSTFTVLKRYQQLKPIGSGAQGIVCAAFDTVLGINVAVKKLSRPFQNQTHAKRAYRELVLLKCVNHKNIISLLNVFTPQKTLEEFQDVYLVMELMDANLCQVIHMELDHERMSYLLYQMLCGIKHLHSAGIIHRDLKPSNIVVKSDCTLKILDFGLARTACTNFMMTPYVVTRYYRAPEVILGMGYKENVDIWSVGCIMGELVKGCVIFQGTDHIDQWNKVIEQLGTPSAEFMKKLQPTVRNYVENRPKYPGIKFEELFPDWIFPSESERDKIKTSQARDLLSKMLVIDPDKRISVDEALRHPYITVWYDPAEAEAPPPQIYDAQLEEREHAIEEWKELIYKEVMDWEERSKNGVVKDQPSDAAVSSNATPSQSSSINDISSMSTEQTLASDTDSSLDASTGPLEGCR
Sequence of Mitogen-activated protein kinase 1 (Homo sapiens) (P28482 whole entry): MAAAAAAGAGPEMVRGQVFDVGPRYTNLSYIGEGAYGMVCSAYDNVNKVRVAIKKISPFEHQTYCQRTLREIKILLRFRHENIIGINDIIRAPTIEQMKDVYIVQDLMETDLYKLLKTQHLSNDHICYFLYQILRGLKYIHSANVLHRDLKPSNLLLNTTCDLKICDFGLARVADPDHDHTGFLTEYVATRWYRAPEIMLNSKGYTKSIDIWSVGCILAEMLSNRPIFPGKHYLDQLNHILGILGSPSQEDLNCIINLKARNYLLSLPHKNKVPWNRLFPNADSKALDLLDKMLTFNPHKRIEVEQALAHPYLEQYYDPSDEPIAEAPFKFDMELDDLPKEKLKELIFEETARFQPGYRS

With `COc1ccc2c(-c3ccnc(Nc4cccc(OC(F)(F)F)c4)n3)cnn2n1`, the inhibition in experiment [1] worked out at 52.8%; in experiment [2], 16%; in experiment [3], 60.8%; in [4] it was 32.6%; in experiment [5], 77.2%; in experiment [6] it was 4.32%. For the same compound, the inhibition came out at 16% in [7]; 28.1% in [8]; 81.1% in experiment [9]; 21.2% in experiment [10]; 73.2% in experiment [11]; 84.8% in experiment [12]. Further, the inhibition in [13] is 91.7%; in experiment [14], 51.3%; in [15] it was 83%; in experiment [16], 1.35%; in [17], 11.4%; in [18] it was 2.96%. In addition, the figures for the inhibition in experiment [19] and in experiment [20] were 7.52% and 5.36%, respectively.

Regarding `Cc1ccc2c(-c3ccnc(Nc4ccccc4)n3)c(-c3ccc(F)cc3)nn2n1`, the inhibition in experiment [1] came to 1.61%; in [2], 0.7%; in [3] it was 5.42%; in experiment [4], 1%; in [5], 3.35%; in [6] it was 3.2%. Also, the inhibition in experiment [7] was 2.94%; in experiment [8], 9.81%; in experiment [9], 44.8%; in experiment [10], 22.4%; in experiment [11] it was 66.7%; in experiment [12], -0.41%. For the same compound, the inhibition was found to be 7.55% in [13]; 2.12% in experiment [14]; 4.2% in [15]; 44% in [16]; 81.2% in experiment [17]; 4.23% in [18]. Besides, the results for the inhibition in experiment [19] and in experiment [20] were 10.5% and 3.56%, respectively.

In the case of `COc1cccc(-c2c[nH]c3c(N/N=C/c4ccncc4)ncnc23)c1`, the inhibition was determined as 14% in [1]; 16.1% in [2]; 58.5% in [3]; 11.3% in [4]; 50.5% in [5]; 11.7% in experiment [6]. Besides, the inhibition in experiment [7] was found to be 57.8%; in experiment [8] it was 78.9%; in [9] it was 83.5%; in [10], 76.6%; in experiment [11], 83.5%; in experiment [12], 5.99%. In addition, the inhibition in experiment [13] was 41.7%; in experiment [14], 10.1%; in experiment [15], 43.2%; in [16] it was 2.08%; in experiment [17], 8.51%; in [18] it was 1.55%. The inhibition in [19] came out at 5.09%; in experiment [20] it was 1.78%.

As to `Cc1cccc(Nc2ncc(-c3ccccc3)o2)c1`, the inhibition in [1] was determined as 0.79%; in experiment [2], 1.29%; in experiment [3] it was 4.26%; in experiment [4], 0.51%; in [5] it was 2.16%; in [6], 3.21%. The inhibition in experiment [7] is 5.94%; in [8], 4.32%; in experiment [9], 12.3%; in [10], 3.23%; in [11] it was 12%; in [12] it was -1.62%. Further, the inhibition in experiment [13] worked out at 9.25%; in experiment [14], 1.22%; in [15], 8.11%; in experiment [16] it was 5.28%; in [17], 7.95%; in experiment [18], 3.91%. For the same compound, the results for the inhibition in [19] and in [20] were 5.08% and 5.66%, respectively.

`CN1CCC(n2cnc(-c3ccc(F)cc3)c2-c2ccnc(Nc3ccccc3)n2)CC1`: the inhibition was 0.59% in experiment [1]; 1.28% in [2]; 2.82% in [3]; 0.22% in [4]; 0.48% in [5]; 1.36% in [6]. In addition, the inhibition in experiment [7] amounted to 3.27%; in experiment [8] it was 3.08%; in experiment [9], 12.7%; in experiment [10], 4.95%; in experiment [11] it was 34.3%; in experiment [12], 2.6%. For the same compound, the inhibition came to 0.41% in [13]; 0.08% in experiment [14]; 7.29% in experiment [15]; 28% in [16]; 74.7% in experiment [17]; 2.4% in experiment [18]. Also, the figures for the inhibition in experiment [19] and in [20] were 5.02% and 3.96%, respectively.

For `CN(C)CCOc1ccc(-c2nc(-c3ccncc3)c(-c3ccc4c(c3)CC/C4=N\O)[nH]2)cc1`, the inhibition in [1] turned out to be 3.66%; in experiment [2], 4.17%; in experiment [3], 8.33%; in experiment [4], 2.86%; in [5], 5.07%; in experiment [6], 2.04%. In addition, the inhibition in experiment [7] was 4.1%; in [8], 5.08%; in experiment [9] it was 9.93%; in experiment [10], 4.7%; in [11], 9.68%; in experiment [12] it was 6%. Also, the inhibition in experiment [13] is 17.8%; in experiment [14], 3.76%; in experiment [15], 8.61%; in experiment [16], -0.13%; in experiment [17] it was 6.51%; in [18], 3.96%. The inhibition in [19] is 2.88%; in experiment [20], 1.97%.
